# According to PubChem BioAssay:
# Calls of active or inactive are those of the source.
# Key:
# [1] = small molecules captured by biotinylated probe aFSTL3 – biochemical, small-molecule microarray, fluorescence 635/667, stem cell growth factor project, primary screen (AID 1064); settings: higher = more signal;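 also: measures binding of the biotinylated anti-FSTL3 antibody to printed compounds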
# [2] = binders from COS7 lysate, DM2A8 probe, primary screen, torsin A project, cell lysate, small-molecule microarray, fluorescence 635/667 (AID 1065); settings: higher = more signal, COS7 lysate expressing mutant human TOR1A
# [3] = small molecules captured by biotinylated probe aFGF2 – biochemical, small-molecule microarray, fluorescence 635/667, stem cell growth factor project, primary screen (AID 1067); settings: higher = more signal;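 also: measures binding of biotinylated aFGF2 protein to printed compounds on slides; z-score merges feature fluorescence and signal-to-noise across triplicate slides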
# [4] = small molecules captured by biotinylated probe aFGF10 – biochemical, small-molecule microarray, fluorescence 635/667, stem cell growth factor project, primary screen (AID 1071); settings: higher = more signal;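 also: score merges 667 nm spot intensity and signal to noise from triplicate slides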
# [5] = biological target: Neurogenic locus notch homolog protein 2 (Homo sapiens) (UniProt Q04721); assay: small molecules binding Notch2 protein – biochemical, small-molecule microarray, 635 nm fluorescence, stem cell growth factors, primary screen (AID 1073); settings: higher = more signal
# [6] = biological target: Pro-neuregulin-1, membrane-bound isoform (Homo sapiens) (UniProt Q02297); assay: small molecules binding neuregulin-1 protein – biochemical, small-molecule microarray, fluorescence 635/667, psychiatric disease protein project, primary screen (AID 1075); settings: NRG1 binding, 635 nm fluorescence, higher = more signal;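 also: score combines 667 nm spot fluorescence with signal to noise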
# Pro-neuregulin-1, membrane-bound isoform (Homo sapiens), sequence (Q02297 whole entry, looked up, the tested form may be a part, canonical isoform): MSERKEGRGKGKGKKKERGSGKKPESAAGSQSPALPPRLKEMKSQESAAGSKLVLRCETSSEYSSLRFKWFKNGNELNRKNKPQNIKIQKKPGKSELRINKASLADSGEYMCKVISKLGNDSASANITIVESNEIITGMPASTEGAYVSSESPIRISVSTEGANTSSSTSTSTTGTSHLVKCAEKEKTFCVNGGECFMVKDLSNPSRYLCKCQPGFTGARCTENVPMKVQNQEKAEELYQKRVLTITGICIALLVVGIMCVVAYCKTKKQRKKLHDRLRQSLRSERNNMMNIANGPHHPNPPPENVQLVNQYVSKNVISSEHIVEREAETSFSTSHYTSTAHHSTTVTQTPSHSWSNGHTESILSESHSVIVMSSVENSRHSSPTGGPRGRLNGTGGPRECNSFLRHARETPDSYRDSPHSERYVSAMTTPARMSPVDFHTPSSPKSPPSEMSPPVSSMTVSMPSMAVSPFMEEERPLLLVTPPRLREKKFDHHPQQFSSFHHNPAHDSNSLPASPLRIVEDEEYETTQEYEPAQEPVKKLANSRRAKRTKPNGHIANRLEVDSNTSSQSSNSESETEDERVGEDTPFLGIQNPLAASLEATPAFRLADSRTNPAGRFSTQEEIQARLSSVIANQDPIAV
# [7] = test system: Neuregulin-1 EGF-like domain; assay: small molecules binding NRG1 EGF domain – biochemical, small-molecule microarray, 635 nm fluorescence, primary screen (AID 1081); settings: higher = more signal;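 also: binding of the protein to compounds printed on small-molecule microarray slides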
# [8] = FRG1 expression reporter modulators in myotubes – cell-based, C2C12 myotubes, firefly/Renilla luciferase, luminescence, FRG1 inhibition for FSHD, primary screen (AID 1084); settings: FRG1 promoter luciferase, higher = more signal, called active from +8 up or from −8 down
# [9] = small molecules captured by biotinylated probe aFST – biochemical, small-molecule microarray, fluorescence 635/667, stem cell growth factor project, primary screen (AID 1086); settings: higher = more signal;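 also: score merges 667 nm fluorescence with signal-to-noise of each printed compound spot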
# [10] = binders of probe aHhip on microarray, primary screen, stem cell growth factor project, biochemical, small-molecule microarray, fluorescence 635/667 (AID 1087); settings: higher = more signal;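 also: score merges spot fluorescence at 667nm with spot signal to noise ratio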
# [11] = test system: PRMT1 (protein arginine N-methyltransferase 1); assay: small molecules binding arginine methyltransferase PRMT1 – biochemical, small-molecule microarray, 635 nm fluorescence, primary screen (AID 1088); settings: higher = more signal;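 also: binding of Prmt1 protein to compounds spotted on small-molecule microarray slides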
# [12] = growth effects on S. cerevisiae YJM789 – YJM789 clinical isolate, OD600, 24 h, basal, primary screen (AID 1089); settings: higher = more signal, called active from +8 up or from −8 down;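 also: growth of clinical yeast isolate S. cerevisiae YJM 789 seeded 1000 cells per well; test concentration not given here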
# [13] = S. pombe growth modifiers, basal conditions – strain 972, OD600, 24 h, no modulator, primary screen (AID 1090);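 also: basal condition with compound alone and no growth modifier present; test concentration not given here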; settings: S. pombe 972 growth, higher = more signal, called active from +8 up or from −8 down
# [14] = budding yeast growth modifiers under rapamycin – strain BY4716, OD600, 96 h, primary screen (AID 1091); also: test concentration not given here; settings: S. cerevisiae BY4716 + rapamycin, higher = more signal, called active from +8 up or from −8 down
# [15] = biological target: Torsin-1A-interacting protein 2 (Homo sapiens) (UniProt Q8NFQ8); assay: small molecules binding lysate-expressed LULL1 – cell lysate, human LULL1 lysate, 635/667 nm fluorescence, primary screen (AID 1092); settings: small-molecule microarray, hLULL1 lysate binding, 635 nm fluorescence; higher = more signal;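 also: probe is lysate of COS7 cells overexpressing human LULL1; score merges per-feature 667 nm fluorescence with signal-to-noise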
# Torsin-1A-interacting protein 2 (Homo sapiens), sequence (Q8NFQ8 whole entry, looked up): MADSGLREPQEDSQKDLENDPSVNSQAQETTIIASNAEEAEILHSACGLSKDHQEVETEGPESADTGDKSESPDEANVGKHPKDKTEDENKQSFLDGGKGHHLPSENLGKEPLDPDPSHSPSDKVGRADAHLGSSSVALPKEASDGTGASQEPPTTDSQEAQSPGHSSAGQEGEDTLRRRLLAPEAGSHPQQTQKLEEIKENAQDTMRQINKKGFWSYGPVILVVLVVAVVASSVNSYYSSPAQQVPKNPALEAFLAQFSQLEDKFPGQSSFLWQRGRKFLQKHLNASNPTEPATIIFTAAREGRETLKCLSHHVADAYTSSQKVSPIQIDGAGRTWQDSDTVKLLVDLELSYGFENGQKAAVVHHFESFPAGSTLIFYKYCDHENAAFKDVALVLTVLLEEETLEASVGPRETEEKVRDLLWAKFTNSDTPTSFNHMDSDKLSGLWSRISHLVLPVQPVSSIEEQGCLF
# [16] = optical density change of DRC41 E. coli – strain DRC41, OD650, 24 h, E. coli filamentation project, primary screen (AID 1093);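 also: MC1000 strain lacking acrAB efflux and sulA so SOS filamentation is blocked; test concentration not given here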; settings: E. coli DRC41 growth, higher = more signal, called active from +8 up or from −8 down
# [17] = probe aLefty2 binding to arrayed compounds – biochemical, biotinylated probe, 635/667 nm fluorescence, primary screen (AID 1094); settings: small-molecule microarray, higher = more signal;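 also: score merges spot fluorescence near 667 nm with spot signal-to-noise ratio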
# [18] = test system: Noggin (protein binding on small-molecule microarray); assay: small molecules binding Noggin protein – biochemical, 635/667 nm fluorescence, primary screen (AID 1095); settings: 635 nm fluorescence, higher = more signal;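 also: score merges 667 nm feature fluorescence with signal to noise over triplicate slides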
# [19] = biological target: Neurogenic locus notch homolog protein 3 (Homo sapiens) (UniProt Q9UM47); assay: small molecules binding NOTCH3 protein – biochemical, 635/667 nm fluorescence, primary screen (AID 1096); settings: small-molecule microarray, 635 nm fluorescence, higher = more signal
# Neurogenic locus notch homolog protein 3 (Homo sapiens), sequence (Q9UM47 whole entry, looked up): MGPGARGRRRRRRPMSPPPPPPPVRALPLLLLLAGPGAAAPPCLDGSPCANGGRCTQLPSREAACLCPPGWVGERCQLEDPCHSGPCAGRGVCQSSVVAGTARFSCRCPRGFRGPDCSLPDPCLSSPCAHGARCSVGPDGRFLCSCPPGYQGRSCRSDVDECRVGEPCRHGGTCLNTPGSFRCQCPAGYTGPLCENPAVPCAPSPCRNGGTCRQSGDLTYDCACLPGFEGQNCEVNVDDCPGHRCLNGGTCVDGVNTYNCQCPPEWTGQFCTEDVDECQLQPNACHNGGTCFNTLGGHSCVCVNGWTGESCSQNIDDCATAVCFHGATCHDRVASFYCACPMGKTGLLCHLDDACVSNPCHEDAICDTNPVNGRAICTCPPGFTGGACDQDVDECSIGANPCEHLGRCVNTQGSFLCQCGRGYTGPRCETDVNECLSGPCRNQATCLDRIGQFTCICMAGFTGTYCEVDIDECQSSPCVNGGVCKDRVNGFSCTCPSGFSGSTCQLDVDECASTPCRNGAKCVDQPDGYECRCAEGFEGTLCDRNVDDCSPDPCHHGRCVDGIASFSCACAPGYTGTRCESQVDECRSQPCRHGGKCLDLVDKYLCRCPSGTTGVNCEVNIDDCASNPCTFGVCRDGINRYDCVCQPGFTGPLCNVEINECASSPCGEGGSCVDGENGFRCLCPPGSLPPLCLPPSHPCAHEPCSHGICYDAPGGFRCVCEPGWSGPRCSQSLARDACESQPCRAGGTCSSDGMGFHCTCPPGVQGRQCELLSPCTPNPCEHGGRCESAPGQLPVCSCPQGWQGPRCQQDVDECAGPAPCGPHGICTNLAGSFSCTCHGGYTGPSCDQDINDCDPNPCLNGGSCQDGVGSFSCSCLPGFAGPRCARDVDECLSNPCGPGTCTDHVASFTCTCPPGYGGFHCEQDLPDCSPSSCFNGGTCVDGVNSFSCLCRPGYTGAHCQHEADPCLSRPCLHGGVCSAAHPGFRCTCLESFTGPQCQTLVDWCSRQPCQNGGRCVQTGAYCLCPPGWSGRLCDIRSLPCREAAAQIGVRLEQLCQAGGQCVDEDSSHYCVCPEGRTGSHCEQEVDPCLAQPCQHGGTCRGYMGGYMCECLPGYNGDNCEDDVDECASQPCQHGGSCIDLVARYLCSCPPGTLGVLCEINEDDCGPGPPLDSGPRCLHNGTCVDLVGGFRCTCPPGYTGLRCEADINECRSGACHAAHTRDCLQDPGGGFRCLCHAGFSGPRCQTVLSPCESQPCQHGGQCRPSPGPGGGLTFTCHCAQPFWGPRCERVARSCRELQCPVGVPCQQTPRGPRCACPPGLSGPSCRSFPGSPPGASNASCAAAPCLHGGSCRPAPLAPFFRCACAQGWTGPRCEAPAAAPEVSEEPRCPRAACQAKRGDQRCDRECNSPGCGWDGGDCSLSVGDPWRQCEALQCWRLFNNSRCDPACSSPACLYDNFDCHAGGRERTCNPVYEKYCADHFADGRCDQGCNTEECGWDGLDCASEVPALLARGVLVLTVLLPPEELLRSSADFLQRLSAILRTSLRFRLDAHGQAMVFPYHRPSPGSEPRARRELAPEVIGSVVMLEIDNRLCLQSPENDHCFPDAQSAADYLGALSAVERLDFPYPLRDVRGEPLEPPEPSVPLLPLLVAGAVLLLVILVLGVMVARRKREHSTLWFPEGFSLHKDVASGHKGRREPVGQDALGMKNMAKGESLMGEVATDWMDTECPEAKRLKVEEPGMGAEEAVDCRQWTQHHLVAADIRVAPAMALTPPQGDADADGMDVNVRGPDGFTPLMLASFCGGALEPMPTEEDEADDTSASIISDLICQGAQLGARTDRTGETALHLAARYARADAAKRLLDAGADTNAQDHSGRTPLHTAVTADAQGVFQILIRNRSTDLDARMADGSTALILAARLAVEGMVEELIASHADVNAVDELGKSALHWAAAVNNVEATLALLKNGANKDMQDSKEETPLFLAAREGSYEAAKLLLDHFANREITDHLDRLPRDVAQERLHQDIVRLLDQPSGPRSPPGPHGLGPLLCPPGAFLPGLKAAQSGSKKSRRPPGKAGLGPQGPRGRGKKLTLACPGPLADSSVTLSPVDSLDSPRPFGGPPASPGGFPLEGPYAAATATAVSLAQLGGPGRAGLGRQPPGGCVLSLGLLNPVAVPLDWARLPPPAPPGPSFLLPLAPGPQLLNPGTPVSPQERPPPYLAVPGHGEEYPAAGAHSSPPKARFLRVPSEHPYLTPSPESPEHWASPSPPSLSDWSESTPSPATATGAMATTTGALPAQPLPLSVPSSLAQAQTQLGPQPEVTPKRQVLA
# [20] = probe aEGFR binding to arrayed compounds – biochemical, biotinylated probe, 635/667 nm fluorescence, primary screen (AID 1097); settings: small-molecule microarray, higher = more signal;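 also: probe is a biotinylated anti-EGFR antibody binding compounds printed on slides; score combines fluorescence near 667 nm and signal to noise of each spot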
Compound,composite z-score [1],composite z-score [2],composite z-score [3],composite z-score [4],composite z-score [5],composite z-score [6],composite z-score [7],z-score [8],composite z-score [9],composite z-score [10],composite z-score [11],z-score [12],z-score [13],z-score [14],composite z-score [15],z-score [16],composite z-score [17],composite z-score [18],composite z-score [19],composite z-score [20]
COCCOC(=O)N1C(=O)[C@@]2(c3cc(C#CC4=CCCCC4)ccc31)[C@H](c1ccc(O)cc1)N1[C@H](c3ccccc3)[C@H](c3ccccc3)OC(=O)[C@H]1[C@@H]2C(=O)Nc1nc2ccccc2s1,-0.177,0.441,0.0323,0.969,1.24,0.896,1.23,1.53 (inactive),1.06,0.0972,1.54,0.724 (inactive),0.0687 (inactive),0.801 (inactive),3.5,-0.249 (inactive),-0.141,0.824,1.04,0.178
COCCOC(=O)N1C(=O)[C@@]2(c3cc(C#CC4=CCCCC4)ccc31)[C@H](c1ccccc1OCCO)N1[C@H](c3ccccc3)[C@H](c3ccccc3)OC(=O)[C@H]1[C@@H]2C(=O)N1CCc2cc(OC)c(OC)cc2C1,-0.516,0.433,0.0571,0.515,1.18,0.319,1.07,-0.202 (inactive),0.401,-0.521,1.55,1.83 (inactive),0.819 (inactive),3.63 (inactive),0.889,-0.0749 (inactive),-0.479,0.676,1.08,-0.33
CCOC(=O)C[C@H]1[C@H](OC(=O)c2ccc(-c3ccccc3)cc2)[C@@H](NC(=O)C2CCCCC2)c2cc(OCCCO)ccc2N1C(=O)c1ccccc1,-0.539,0.338,-0.0344,0.303,0.425,0.397,0.337,-0.298 (inactive),0.345,0.103,0.5,0.285 (inactive),0.881 (inactive),1.29 (inactive),1.44,-0.964 (inactive),-0.13,0.714,0.855,-0.113
C=CC1c2cc(O)c(OC)cc2CCN1Cc1sc2ccccc2c1Cl (stereo not given),1.12,0.396,-0.0316,0.436,1.2,1.9,1.23,-0.732 (inactive),0.853,-0.0237,0.756,-1.62 (inactive),-19.2 (active),-0.399 (inactive),2.49,-0.368 (inactive),0.233,0.123,0.968,0.0673
O=C(N1CCCCC1)[C@@]1(Cc2ccccc2)COC(c2ccc(OCCCO)cc2)=N1,0.771,0.81,0.0661,1.1,1.33,1.91,1.25,-2.97 (inactive),0.53,0.347,1.31,-0.22 (inactive),-5.35 (inactive),1.58 (inactive),3.21,1.06 (inactive),0.511,-0.315,0.622,0.548
CC(C)(C)OC(=O)CC[C@]1(C(=O)O)N=C(c2ccc(OCCCO)cc2)O[C@H]1c1ccccc1CN=[N+]=[N-],-0.169,-0.246,0.0911,0.113,0.261,1,1.45,2.04 (inactive),0.794,-0.409,-0.619,0.832 (inactive),0.291 (inactive),-0.683 (inactive),2,0.275 (inactive),-0.0991,-0.465,0.168,-0.103
CC[C@@H]1[C@H]2C3C(=O)N(CC)C(=O)C3CC(=O)[C@H]2[C@H](c2ccc(C)cc2)N1S(=O)(=O)c1ccc(C)cc1 (stereo not given in full),-0.0209,0.172,-0.0878,0.457,1.44,0.519,0.57,-0.319 (inactive),0.84,-0.0296,1.09,0.0287 (inactive),1.15 (inactive),1.6 (inactive),2.75,-0.243 (inactive),-0.203,0.712,1.12,-0.0353
CN(C)C(=O)[C@@]1(Cc2ccccc2N=[N+]=[N-])COC(c2ccc(OCCCO)cc2)=N1,0.541,0.33,0.0493,1.02,0.687,1.05,1.33,-0.927 (inactive),0.495,0.0349,1.37,-1.85 (inactive),-7.64 (inactive),0.337 (inactive),3.33,1.84 (inactive),0.072,0.577,0.481,0.553
O=C1O[C@@H](c2ccccc2)[C@@H](c2ccccc2)N2[C@@H](c3ccccc3OCCO)[C@]3(C(=O)Nc4ccc(C#CCCO)cc43)[C@@H](C(=O)N3CCN(c4ncccn4)CC3)[C@H]12,-0.132,-0.167,-0.0004,0.608,1.34,1.56,1.13,-2.32 (inactive),0.29,-0.069,1.55,1.75 (inactive),-0.631 (inactive),3.99 (inactive),2.93,0.935 (inactive),-0.0708,0.207,0.59,-0.0858
COC(=O)[C@@]1(Cc2ccc(F)cc2)[C@H]2c3cc(C(=O)N4CCCC4)n(CCc4c[nH]c5ccc(OC)cc45)c3C[C@H]2CN1C(=O)c1ccccc1,1.66,-0.619,0.803,1.3,1.58,1.46,1.19,1.61 (inactive),2.02,0.413,-0.508,-0.0567 (inactive),-0.156 (inactive),2.07 (inactive),3.37,-0.803 (inactive),0.957,1.26,1.11,0.44
